# Only some compounds are listed: those with a hit (about 0.43% of all), similar ones and a draw of the others.
# GAA glycogen mod = GAA glycogen-cleavage inhibition or activation | P10253 | recombinant GAA, glycogen substrate, Amplex Red glucose oxidase fluorescence | actives 0.38% (n = 300,000) | AID 2100 | Potency, µM (top dose mostly 76.4 µM), for the others: top-dose activity change, negative = inhibition, usual class: inhibitors;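 note: potency is the fitted concentration of half-maximal effect; 0% = full enzyme reaction and -100% = no-enzyme basal signal; the screen sought inhibitors and activators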
#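 Recombinant human enzyme (4 nM); glycogen substrate; 37 C, 40 min, pH 5.0. Readout: coupled glucose oxidase/Amplex Red fluorescence.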
# GAA spleen mod = inhibitors or activators of human alpha-glucosidase in spleen homogenate; P10253; Potency, µM (highest dose often 79.9 µM), without a hit: at the top dose activity change, negative = inhibition, most hits filed as inhibitors; actives 0.006% (n = 240,000); AID 2112; human spleen homogenate, 4-MU-alpha-glucoside fluorescence;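 note: potency is the fitted concentration of half-maximal effect; 0% = enzyme with vehicle and -100% = no enzyme basal signal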
#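 AC50 values come from Hill-equation fits of concentration-response data, normalized to no-enzyme and full-activity controls. Enzyme source: 1 ug human spleen homogenate; 1 mM fluorogenic 4-MU glucoside, pH 5.0 citrate buffer, 37 C, 40 min.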
# GLA inh pH 4.5 = blocks human alpha-galactosidase A at pH 4.5 | purified enzyme, 4-MU-alpha-Gal fluorescence, pH 4.5 | activity change, negative = inhibition, % at 105 µM | 230,000 tested, under 10 active;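 note: 0% = full activity with enzyme and -100% = basal without enzyme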
# Target sequence (P06280 whole entry, looked up): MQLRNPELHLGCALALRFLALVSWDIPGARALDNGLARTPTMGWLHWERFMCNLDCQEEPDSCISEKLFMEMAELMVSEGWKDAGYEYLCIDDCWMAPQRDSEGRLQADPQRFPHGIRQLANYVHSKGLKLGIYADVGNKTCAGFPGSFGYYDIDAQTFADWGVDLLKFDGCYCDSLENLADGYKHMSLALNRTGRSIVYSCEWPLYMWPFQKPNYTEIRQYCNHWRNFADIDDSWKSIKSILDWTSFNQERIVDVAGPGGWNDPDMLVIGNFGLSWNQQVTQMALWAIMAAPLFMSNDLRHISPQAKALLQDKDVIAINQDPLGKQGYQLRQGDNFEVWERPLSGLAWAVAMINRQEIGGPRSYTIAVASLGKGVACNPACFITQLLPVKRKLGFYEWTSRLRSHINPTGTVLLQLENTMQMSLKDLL
# GAA inh = blocks human lysosomal alpha-glucosidase; P10253; purified human GAA, 4-MU-alpha-glucoside fluorescence; Potency, µM (doses to about 76.9 µM), for the others: at the highest dose activity change, negative = inhibition, usual class: inhibitors; actives 0.005% (n = 200,000);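 note: potency is the fitted concentration of half-maximal effect; plate controls were uninhibited enzyme wells for no effect and no-enzyme background for full effect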
#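 AC50 values come from Hill fits of compound titrations (up to 77 uM) against 4 nM human enzyme. Substrate 4-methylumbelliferyl-alpha-D-pyranoside at 400 uM, pH 5.0 citrate buffer, 20 min room temperature; fluorescence Ex 365/Em 440 after alkaline stop.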
# N370S GC mod = N370S glucocerebrosidase modulation, Gaucher chaperone candidate; Potency, µM (highest dose often 59.4 µM), for inactives: at the top dose activity change, negative = inhibition, hits mostly inhibitors; N370S GC spleen homogenate, 4MU-glucoside fluorescence; actives 0.092% (n = 330,000);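 note: potency is the fitted concentration of half-maximal effect; 0% = full enzyme activity and -100% = no enzyme basal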
# GLA spleen mod = inhibits or activates alpha-galactosidase in human spleen homogenate; Potency, µM (titrated, usually from 80 µM), for inactives: top-dose activity change, negative = inhibition, most hits filed as inhibitors; human spleen homogenate, 4MU-alpha-Gal fluorescence, 40 min; actives 0.008% (n = 240,000); AID 2107; P06280;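 note: potency is the fitted concentration of half-maximal effect; 0% = enzyme with vehicle and -100% = no enzyme basal signal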
#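 Human spleen homogenate (1 ug) as enzyme source, 4-methylumbelliferyl-alpha-D-galactopyranoside 1 mM final, citrate/phosphate pH 5.0 with 0.01% Tween-20. Compounds 40 min at 37C, NaOH/glycine stop; fluorescence Ex 365/Em 440, Hill-fit AC50.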
# Numbers without * were called inactive; u = inconclusive; x = not tested or not shown; ! = not confirmed by another sample; [ ] = dose if it differs, or a comment. Calls come from the whole dose curve; as a rule, active = well fitted curve in the direction sought with a large enough effect; inconclusive = small, poorly fitted or top-dose-only effect, or another doubt; inactive = no such curve, though single readings can be large; an effect the other way counts as inactive or inconclusive.
SMILES,GAA glycogen mod,GAA spleen mod,GLA inh pH 4.5,GAA inh,N370S GC mod,GLA spleen mod
c1ccc(CNc2nc(-c3cccs3)nc3ccccc23)nc1,4%,-3%,-5,4%,-29%,-14%
c1ccc(-c2noc(-c3cccnc3NCc3ccco3)n2)cc1,-14%[76.3 µM],x,x,x,x,x
CCCCC(=O)NC(Nc1sc2c(c1C(N)=O)CCCC2)(C(=O)OCC)C(F)(F)F (centres undefined),u,-1%,-16,-4%,2%,0%
c1ccc(-c2nc3cnccn3c2Nc2ccc3c(c2)OCCO3)cc1,u,-1%,-4,-4%,-9%,-1%
CCOC(=O)Nc1ccc2c(c1)N(C(=O)CN(CC)CC)c1ccccc1CC2,8.9µM*,x,x,x,-18%,x
O=c1cc(-c2ccc(C3CCCCC3)cc2)[nH][nH]1,16µM*,9%,0,-3%,7%,14%
CSCC[C@H](N)C(=O)N[C@@H](CCCN=C(N)N)C(=O)N[C@@H](CC(C)C)C(=O)N[C@@H](Cc1ccccc1)C(=O)N[C@H](C(=O)O)C(C)C,x,2%,x,x,-4%,-4%
Oc1[nH]c2ccccc2c1C=Nc1ccc2c(c1)OCCO2,32µM*,-10%,-7,-3%,-12%,-10%
COc1cc(Cl)ccc1NC(=O)COc1ccccc1C(=O)N1CCN(c2ccc(O)cc2)CC1,18µM*,0%,3,1%,15%,-2%
Cc1ccc2onc(CNC(=O)NCc3ccc(Cl)cc3)c2c1,0%[76.3 µM],x,x,x,x,x
Cc1cccc(NNC(=O)C2CCC2)c1,7.9µM*,-1%,2,x,3%,12%
CC(=O)/C(=N/Nc1cccc(Cl)c1)N1CCOCC1,14µM*,2%,-26,-2%,1%,3%
Cc1nn(-c2ccccc2)c2[nH]c(=O)c(CNc3ccc(N4CCOCC4)cc3)cc12,20µM*,-5%,3,5%,-8%,3%
CCOc1ccc(Nc2nc(Cc3nnc(SCC(=O)NC4CCCCC4)n3C)cs2)cc1,u,-5%,11,0%,-3%,7%
CC(=O)C(Sc1nc(N(C)C)nc(N(C)C)n1)C(=O)Nc1ccccc1 (centres undefined),20µM*,-4%,2,-8%,16%,7%
Cc1cccn2c(Nc3ccccc3)c(-c3ccc(N4CCOCC4)cc3)nc12,4µM*,x,x,x,x,x
Cc1ccc(NC(=S)NNC(=O)c2c(Cl)c(C)nn2C)cc1,u,-3%,-5,0%,-5%,-5%
C/C(CC(=O)Nc1ccc(C)c(Cl)c1)=N\NC(=O)c1ccncc1,-23%,x,-7,-4%,-12%,-2%
Oc1ccc(/C=N/NC(=S)NCc2ccco2)cc1,28µM*,-3%,2,-2%,-7%[12.8 µM],-3%
O=C1c2c(O)cc(O)cc2O[C@H](c2ccc(O)c(O)c2)[C@@H]1O,3.2µM*,-4%,6,-6%[15.4 µM],-19%,-12%
CCOC(=O)c1c(OCC)[nH]c2ccc(O)cc12,6.3µM*,-4%,5,-4%,u,4%
Cc1cccc(Nc2cc(C)c3c(O)cccc3n2)c1C,10µM*,-1%,-10,-2%,-16%,-3%
COc1cc(/C=C/c2ccccc2)oc(=O)c1,x,-7%,x,x,8%,6%
CCOc1ccc(OCCC(=O)OCC(=O)Nc2cc(C)nn2-c2ccccc2)cc1,x,x,x,x,-7%,x
COc1cc(/C=C2/NC(=O)N(Cc3ccccc3F)C2=O)ccc1Oc1ccc([N+](=O)[O-])cn1,-2%,-2%,-13,0%,0%,-2%
SMILES,GAA glycogen mod,GAA spleen mod,GLA inh pH 4.5,GAA inh,N370S GC mod,GLA spleen mod
CCOc1ccc(NC(=O)CNC(=O)c2cn(-c3ccccc3OC)c(=O)c3ccccc23)cc1,-4%,-6%,-10,-11%,13µM*,-2%
CCOC(=O)c1c(/N=C/c2cccc([N+](=O)[O-])c2O)sc2c1CCC2,-15%,0%,-6,-3%,-9%,-14%
COc1ccc2c(/C=N/NS(=O)(=O)c3ccc(C)cc3)c[nH]c2c1,8.9µM*,3%,-1,x,15%,11%
CC1(C)C([N+](=O)[O-])C(c2ccc(O)cc2)NC(c2ccc(O)cc2)C1[N+](=O)[O-] (centres undefined),4%,0%,0,-2%,8.9µM*,-9%
COc1cccc(Cn2nnc(C(=O)NCc3ccc(Cl)cc3Cl)c2N)c1,-19%[76.3 µM],x,x,x,x,x
CC(C)CCCC(C)CCCC(C)CCCC(C)C(=O)O (centres undefined),x,-4%,x,x,-6%,7%
CCOC(=O)c1c(-c2ccccc2)csc1NC(=O)c1cc(-c2cccc(OC)c2)on1,9%[76.3 µM],x,x,x,x,x
Nc1cc(S(=O)(=O)c2ccc(O)c(N)c2)ccc1O,7.9µM*,-6%,-9,x,7%,2%
CC1(C)Cc2c(sc3ncn(N)c(=N)c23)CO1,10%,-3%,3,1%,-3%,-1%
CC1(C)CC(=O)C(c2c[nH]c3ccccc23)C(=O)C1,10µM*,-3%,6,5%,16%,1%
O=S(=O)(c1ccc(NC(=S)N/N=C/c2ccc(O)c(O)c2)cc1)N1CCOCC1,25µM*,-9%,-2,x,-16%,0%
CCn1c(SCC(=O)c2ccc(O)c(O)c2)nnc1-c1ccccc1,7.9µM*,-8%,7,u,-7%,-3%
CCOC(=O)Cn1cnc2c(nnn2-c2ccc(F)cc2)c1=O,50µM*,x,x,x,-2%,x
Cc1c(NCc2nc3ccccc3[nH]2)c(=O)n(-c2ccccc2)n1C,11µM*,1%,-10,-3%,-3%,4%
C(=Nc1cccc2c(N=Cc3ccco3)cccc12)c1ccco1,14µM*,7%,-15,2%,-7%,7%
CCOC(=O)c1c(C)[nH]c(C=Nc2ccc(OC)cc2)c1O,8.9µM*,-2%,-2,-4%,-2%,-1%
Cc1c(NC(=O)Nc2c(Cl)cccc2Cl)c(=O)n(-c2ccccc2)n1C,-6%,3%,5,x,0%,7%
COc1cc(C(Nc2ccccn2)c2ccc3ccc(C)nc3c2O)cc(OC)c1O (centres undefined),18µM*,1%,-3,3%,-6%,-1%
CCCc1cc(=O)oc2c(C)c3c(cc12)CN(CCc1ccc(Cl)cc1)CO3,-2%[76.3 µM],x,x,x,x,x
CCOC(=O)c1c(OCC)[nH]c2c1cc(O)c1ccccc12,25µM*,5%,2,-2%,u,6%
Cc1nc2ncccn2c1-c1csc(Nc2ccc(O)cc2)n1,22µM*,0%,-3,-4%,-2%,-1%
c1ccc2[nH]c(NCCCc3cnc[nH]3)nc2c1,x,-4%,x,x,u,5%
C/C(=C\C(=O)c1ccc(C)o1)Nc1ccc2c(c1)OCO2,28µM*,-3%,-5,3%,17%,2%
